Source: PubChem
Shown are actives, neighbours in structure and some others; about 7.9% of the full set was active somewhere.
KB-3-1 tox: kills parental KB-3-1 adenocarcinoma cells; KB-3-1 viability, CellTiter-Glo ATP luminescence, 72 h; Potency, µM (titrated, usually from 46.1 µM), usual class: cytotoxic; 400,000 compounds, 1.4% hits; AID 1347075; note: % is set by controls: 0 for no effect and ±100 for the full control effect; nearly all actives have a fitted effect of over 60% in size
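Using CellTiter-Glo luminescence, growth of non-resistant KB-3-1 adenocarcinoma cells is assessed 72 h after pin-tool compound addition at 37 °C. Normalized responses across the concentration series yield fitted curves.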
KB-V1 cytotox: KB-V1 MDR subline cytotoxicity | Potency, µM (doses to about 46.1 µM), usual class: cytotoxic | 400,000 compounds, 3.4% hits | KB-V1 MDR cells viability, CellTiter-Glo, 72 h | AID 1347076; note: % is set by controls: 0 for no effect and ±100 for the full control effect; nearly all actives have a fitted effect of over 60% in size
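Cytotoxicity toward P-gp-expressing KB-V1 cells was determined as loss of CellTiter-Glo luminescence after 72 h at 37 degrees C. Compounds were tested in quantitative HTS format across a concentration range, with curves fitted to normalized data.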
SW480 rerep: inducers of DNA re-replication in SW480 colon cancer cells; SW480 DNA re-replication, Hoechst DNA content imaging, 48 h; Potency, µM (highest dose often 46.1 µM), without a hit: at the highest dose re-replication activation, usual class: activators; 340,000 compounds, 1.8% hits; note: % of control where 0% means no effect; nearly all actives have a fitted effect of over 55% in size
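Readout is total intensity of Hoechst-stained nuclei, excited at 405 nm and collected at 500-530 nm. Compound treatment lasted 48 hr at 37 C in 5% CO2 before staining.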
HT1080NT lethal: kills 2HG-producing HT-1080-NT fibrosarcoma cells; Potency, µM (doses to about 46.1 µM), inactives show top-dose activity, negative = less viability, usual class: cytotoxic; HT-1080-NT fibrosarcoma viability, CellTiter-Glo ATP luminescence, 48 h; 360,000 compounds, 1.6% hits; AID 686970;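 note: NT is the 2HG producing partner of a matched IDH1 knockdown line; 0% = DMSO-treated cells and -100% = media-only wells without cells; nearly all actives have a fitted effect of over 55% in size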
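Luminescent CellTiter-Glo readout after 48 hours of compound exposure at 37 degrees C defined viability of HT-1080-NT cells. Activity was normalized to DMSO wells and cell-free media wells; concentration-response curves were fitted and assigned curve classes.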
HT1080 IDH1KD tx: toxicity to HT-1080 IDH1 knockdown cells (counter line); HT-1080 IDH1 knockdown viability, ATP luminescence, 48 h; Potency, µM (series often up to 46.1 µM), for the others: top-dose activity, negative = toxicity, hits mostly cytotoxic; 360,000 compounds, 2% hits;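 note: 0% = DMSO wells and -100% = cell-free medium wells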
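Knockdown cells (IDH1KD HT-1080) received compounds 2 h after plating at 750 cells/well and were kept 48 h at 37 °C in 5% FBS RPMI. A CellTiter-Glo luminescence read gave % activity for curve fitting.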
MCF10A rereplic: induces DNA re-replication in MCF 10a normal breast cells; 350,000 compounds, 2.9% hits; MCF 10A DNA re-replication, Hoechst nuclear intensity, 48 h; Potency, µM (series often up to 46.1 µM), for the others: at the highest dose activity, positive = re-replication, actives largely listed as activators; note: % of control where 0% means no effect; nearly all actives have a fitted effect of over 50% in size
* marks the source's active call; other numbers are inactive results; i = inactive; ? = inconclusive; . = no result given; ! = not active in a repeat; [ ] = another dose, or the depositor's remark. Calls come from the whole dose curve; as a rule, active = well fitted curve in the direction sought with a large enough effect; inconclusive = small, poorly fitted or top-dose-only effect, or another doubt; inactive = no such curve, though single readings can be large; an effect the other way counts as inactive or inconclusive. Potency is the fitted concentration of half-maximal effect.

SMILES	KB-3-1 tox	KB-V1 cytotox	SW480 rerep	HT1080NT lethal	HT1080 IDH1KD tx	MCF10A rereplic
COc1ccc(Cl)cc1NC(=O)CSc1nc(Nc2ccccc2)nc(N2CCOCC2)n1	i	i	?	-19%	-22%	20%
COc1ccc(O)c(C(=O)CC(=O)c2ccncc2)c1	i	9.2µM*	-19%	16%	-1%	-8%
CCc1ccc(C2Sc3ccccc3NC3=C2C(=O)c2ccccc23)cc1 (stereo not given)	i	?	.	.	.	.
CCOc1ccccc1/C=N/Nc1ccnc(=O)[nH]1	i	i	5%	-15%	0%	3%
C=CCN(c1ccccc1OC)S(=O)(=O)c1cccc(C(=O)OCC(=O)c2c[nH]c3ccccc23)c1	?	12µM*	?	1%	-13%	-41%
CCOC(=O)N1CCC(n2c(SCC(=O)N3CCC(C)CC3)nc3ccccc3c2=O)CC1	?	21µM*	12%	-5%	-18%	?
O=C(COc1ccc(S(=O)(=O)NC2CCCCC2)cc1Cl)NCc1ccc2c(c1)OCO2	i	?	25%	0%[9.24 µM]	?	10%
C=C(C)CSc1nc2sc3c(c2c(=O)n1CCCC)CCCC3	i	i	.	.	.	.
CCN(C(=O)c1cc(Cl)ccc1Cl)C1CCS(=O)(=O)C1 (stereo not given)	i	18µM*	-23%	5%	4%	12%
O=C(NC(Cc1c[nH]c2ccccc12)C(=O)Nc1ccc(OC(F)(F)F)cc1)c1cccs1 (stereo not given)	12µM*	?	?	?	21µM*	?
CC1(C)Cc2nc3sc4c(=O)n(CC(=O)NCc5ccco5)cnc4c3cc2CO1	?	i	16µM*	?	10µM*	9.2µM*
Cc1nc2cccnc2n1-c1cccc(C(=O)NCCN(C)C)c1	i	i	.	.	.	.
COc1cccc(N2CCN(c3ncnc4c3cnn4-c3ccc(C)cc3C)CC2)c1	10µM*	?	5%	23µM*	?	6.5µM*
O=C(/C=C/c1ccccc1)NC(=S)Nc1ccc(N2CCOCC2)cc1	i	i	3%	7.9µM*	?	2%
CCN(CC)c1ccc(/C=N/NC(=O)c2cccc(S(=O)(=O)Nc3ccccc3OC)c2)cc1	i	i	2%	-24%	?	16µM*
CCSc1nnc(NC(=O)CSc2nc3c(c(=O)n2CC)SC(C)C3)s1 (stereo not given)	6.5µM*	2.6µM*	-2%	2%	3%	10%
O=C(OCc1cc(=O)n2nc(-c3cccs3)sc2n1)c1cccc(F)c1	i	i	.	.	.	.
Cc1ccc(Nc2cc(C(=O)NCc3cccs3)c3ccccc3n2)c(C)c1	i	i	.	.	.	.
Cc1ccc(S(=O)(=O)N2CCc3cc(C(=O)Nc4ccc(C)c(C)c4)ccc32)cc1	i	i	.	.	.	.
CCC(=O)Oc1c(Sc2ccc(Cl)cc2)c(C)nn1C(C)(C)C	i	i	.	.	.	.
CCCCSCCCNC(=O)c1cn(CC)c2ccc(S(=O)(=O)N3CCCCCC3)cc2c1=O	i	?	.	.	.	.
CCn1cc(C(=O)N2CCN(c3cccc(Cl)c3)CC2)c2cc(OC)c(OC)cc2c1=O	?	21µM*!	?	?	?	?
Cc1ccnc2ncccc12	i	i	.	.	.	.
Cc1cccc(C(=O)N2c3ncnn3C3(CCCCC3)[C@@H]3CCCC[C@@H]32)c1	i	i	.	.	.	.
Cc1ccc(-n2c(=O)c3c(cnn3C)n(CC(=O)Nc3ccc(C)cc3C)c2=O)cc1	i	i	.	.	.	.
SMILES	KB-3-1 tox	KB-V1 cytotox	SW480 rerep	HT1080NT lethal	HT1080 IDH1KD tx	MCF10A rereplic
CCCNC(=O)c1cc(C2CCCCN2C(=O)c2cccs2)on1 (stereo not given)	i	i	.	3%	0%	.
COC(=O)c1c(C)oc2ccc(N(C(C)=O)S(=O)(=O)c3ccccc3)cc12	23µM*	2.3µM*	1%	-9%	?	10%
O=C(Cc1ccc(F)cc1)Nc1nc(-c2ccc(F)cc2)cs1	i	i	-6%	6%	5%	-1%
COc1ccccc1NC(=S)N1CCN(Cc2ccccc2)CC1	?	15µM*	7%	21%	11%	-2%
CCCCNc1c(-c2cccc(-c3ccc(OC)cc3)c2)nc2cc(C)ccn12	?	?	?	?	?	23µM*
Cc1ccc(NC(=O)Cn2sc3nc(C)cc(C)c3c2=O)c(Cl)c1	i	i	?	-9%	?	4.6µM*
Cc1ccc(NC(=O)Cn2cnc3c2c(=O)n(C)c(=O)n3C)cc1C	i	i	.	.	.	.
